Measurements published in PubChem BioAssay AID504334 (NMMLSC, 2011).
“And” between values parts separate entries of the source, which are not always exact repeats. Equal entries are not always repeated.

assay: AGP1-GFP expression modulators, hit retest, confirmation, cell-based, flow cytometry, S. cerevisiae, cherry pick set 3 (AID 504334);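 further: median GFP fluorescence per well by flow cytometry over the all cells gate; ratio of sample to mean DMSO control signal so DMSO = 100% not 0%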; conditions: S. cerevisiae AGP1-GFP strain, 3 h, at 10 µM, active compounds read high;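 active means response relative to DMSO over 150%; inconclusive means yeast strain with under 70 recorded events; inactive means the rest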

Percent response vs DMSO, inactive:
CN(C)CCCNc1cc(O)c2ncccc2c1 105%
O=C1c2ccccc2C(=O)c2c1cccc2N(CCO)CCO 98.8%
O=C(Nc1ccc(-c2nc3ccccc3o2)cc1)c1cccnc1 100%
Cc1ccc(-c2cc(C(F)F)nc(S(C)(=O)=O)n2)cc1 110%
COc1ccc(NC(=O)ON=C2c3ccccc3-c3ccccc32)cc1 98.1%
COc1ccc(N/C(C)=C/C(=O)c2ccccc2)cc1 98.4%
Cc1ccc(Nc2cc(=O)[nH]c(=O)[nH]2)cc1Cl 102%
COc1cccc(OCc2cc(C(=O)N3CCN(C)C(c4ccccc4)C3)no2)c1 (centres undefined) 101%
C/C(=C\C(=O)c1ccccc1)Nc1ccc(O)cc1 98.4%
OCc1ccnc2c(O)cccc12 100%
Cn1cccc1C(=O)Nc1nc(-c2ccccn2)cs1 99.1%
O=C(Nc1ccccc1)ON=C1c2ccccc2-c2ccccc21 97.8%
CNc1cccc2c1C(=O)c1ccccc1C2=O 100%
OCc1ccc(O)c2ncccc12 98.8%
Brc1ccc2ncnc(NCc3ccccc3)c2c1 94.8%
CCC(=O)Nn1cnc2c(c1=O)C1(CCCCC1)Cc1ccccc1-2 102%
O=c1cc(C(F)(F)F)[nH]c2c(OC(F)(F)F)cccc12 99.4%
COc1ccccc1-c1cc(C(F)(F)F)nc(S(C)(=O)=O)n1 130%
COCC(C)NC(=O)CCS(=O)(=O)c1nc(-c2ccc(OC)cc2)cc(C(F)(F)F)n1 (centres undefined) 98.4% and 101%
OCCN1CCN(c2ncnc3ccc(Br)cc23)CC1 99.8%
COc1ccc(OC)c2c(C)cc(C)nc12 97.1%
CCc1c(C)nc2c(OC)cccc2c1Cl 99.4%
CCCC(=O)Nn1cnc2c(c1=O)C1(CCCC1)Cc1ccccc1-2 101%
C/C(=C\C(=O)c1ccc(C)cc1)Nc1cccc(O)c1 101%
Nc1ncnc(Nc2cc(Cl)cc(Cl)c2)c1[N+](=O)[O-] 98.8%
COc1cccc(N/C=C/C(=O)c2ccc(C)cc2)c1 99.8%
COc1cccc(NC(=O)CC(C)=O)c1 98.8%
C[n+]1cccc2c(Br)ccc([O-])c21 100%
O=C(O)CCS(=O)(=O)c1nc(-c2cccs2)cc(C(F)(F)F)n1 111%
Cc1cccc(N/C=C/C(=O)c2ccc(Cl)cc2)c1 95.4%
CCC(C)Nc1nc(N)c([N+](=O)[O-])c(Nc2cc(OC)ccc2OC)n1 (centres undefined) 98.8%
CSc1nc(S(C)(=O)=O)nc2[nH]c(=O)[nH]c12 103%
COc1ccccc1Nc1nc(NCCCN(C)C)nc(N)c1[N+](=O)[O-] 102%
O=C(Nc1cccc2ccccc12)ON=C1CCCCC1 99.8%
Oc1ccc(F)c2cccnc12 102%
Oc1c(Cl)cc(Cl)c2cccnc12 98.8%
Cc1nc(Nc2ccc(Br)cc2Br)c([N+](=O)[O-])c(=O)[nH]1 95.4%
O=C(N/N=C/c1ccccc1)c1cccc2ccccc12 101%
COc1ccccc1OCc1cc(C(=O)N2CCN(C)C(c3ccccc3)C2)no1 (centres undefined) 98.8%
